The structures appear in SMILES notation. Activity calls are given as the source filed them.

Drawing on PubChem BioAssay, this text covers composite z-score and z-score for 6 compounds.

The subject of experiment [1] is Plasmodium falciparum Sir2 (PF13_0152, Sir2A). The experiment in a line: Plasmodium falciparum Sir2A binding compounds – biochemical, small-molecule microarray, 635 nm fluorescence, primary screen (AID 1098).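 Also: score merges spot fluorescence intensity with its signal-to-noise ratio.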 As to conditions: fluorescence 635 nm, higher = more signal.
Experiment [2] is described as follows: probe aDKK1 binding to arrayed compounds – biochemical, biotinylated probe, 635/667 nm fluorescence, primary screen (AID 1099).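 Also: score merges 667nm spot fluorescence with signal to noise across triplicate slides.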 As to conditions: small-molecule microarray, higher = more signal.
Experiment [3] is described as follows: probe aCHRDL2 binding to arrayed compounds – biochemical, biotinylated probe, 635/667 nm fluorescence, primary screen (AID 1100). As to conditions: small-molecule microarray, higher = more signal.
A short description of experiment [4]: change in splice reporter luminescence, either direction, cell-based, HEK293, spliceosome inhibition project, primary screen (AID 1101).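 Also: HEK293 cells carrying a splicing-competent luciferase reporter gene; test concentration not given here.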 As to conditions: HEK293 splicing luciferase reporter, 24 h, higher = more signal, called active from +8 up or from −8 down. On the technique in general: In a reporter assay the amount or activity of a reporter protein is the signal.

For experiment [5], the target named is Fibroblast growth factor 10 (Homo sapiens) (UniProt O15520). The experiment in a line: compounds binding fibroblast growth factor 10 – biochemical, small-molecule microarray, 635 nm fluorescence, primary screen (AID 1102). As to conditions: FGF10 binding, fluorescence 635 nm, higher = more signal.
Fibroblast growth factor 10 (Homo sapiens), sequence (O15520 whole entry, looked up): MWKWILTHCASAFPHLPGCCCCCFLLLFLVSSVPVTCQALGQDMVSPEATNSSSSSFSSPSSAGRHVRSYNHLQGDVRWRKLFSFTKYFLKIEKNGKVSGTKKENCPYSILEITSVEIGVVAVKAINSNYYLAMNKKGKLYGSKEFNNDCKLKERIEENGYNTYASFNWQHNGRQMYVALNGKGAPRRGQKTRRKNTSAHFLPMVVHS
In experiment [6] the test system is glycogen synthase kinase-3 (GSK3A per assay name; protocol says GSK3B). The experiment in a line: compounds binding glycogen synthase kinase-3 – biochemical, small-molecule microarray, 635 nm fluorescence, GSK3A, primary screen (AID 1103). Also: the record names both GSK3A and GSK3B. As to conditions: fluorescence 635 nm, higher = more signal.
In experiment [7] the target is Epidermal growth factor receptor (Homo sapiens) (UniProt P00533). Nature of the experiment: compounds binding epidermal growth factor receptor – biochemical, small-molecule microarray, 635 nm fluorescence, primary screen (AID 1104).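 Also: score merges 667 nm emission intensity with spot signal to noise over triplicate slides.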 As to conditions: EGFR binding, higher = more signal.
Epidermal growth factor receptor (Homo sapiens), sequence (P00533 whole entry, looked up): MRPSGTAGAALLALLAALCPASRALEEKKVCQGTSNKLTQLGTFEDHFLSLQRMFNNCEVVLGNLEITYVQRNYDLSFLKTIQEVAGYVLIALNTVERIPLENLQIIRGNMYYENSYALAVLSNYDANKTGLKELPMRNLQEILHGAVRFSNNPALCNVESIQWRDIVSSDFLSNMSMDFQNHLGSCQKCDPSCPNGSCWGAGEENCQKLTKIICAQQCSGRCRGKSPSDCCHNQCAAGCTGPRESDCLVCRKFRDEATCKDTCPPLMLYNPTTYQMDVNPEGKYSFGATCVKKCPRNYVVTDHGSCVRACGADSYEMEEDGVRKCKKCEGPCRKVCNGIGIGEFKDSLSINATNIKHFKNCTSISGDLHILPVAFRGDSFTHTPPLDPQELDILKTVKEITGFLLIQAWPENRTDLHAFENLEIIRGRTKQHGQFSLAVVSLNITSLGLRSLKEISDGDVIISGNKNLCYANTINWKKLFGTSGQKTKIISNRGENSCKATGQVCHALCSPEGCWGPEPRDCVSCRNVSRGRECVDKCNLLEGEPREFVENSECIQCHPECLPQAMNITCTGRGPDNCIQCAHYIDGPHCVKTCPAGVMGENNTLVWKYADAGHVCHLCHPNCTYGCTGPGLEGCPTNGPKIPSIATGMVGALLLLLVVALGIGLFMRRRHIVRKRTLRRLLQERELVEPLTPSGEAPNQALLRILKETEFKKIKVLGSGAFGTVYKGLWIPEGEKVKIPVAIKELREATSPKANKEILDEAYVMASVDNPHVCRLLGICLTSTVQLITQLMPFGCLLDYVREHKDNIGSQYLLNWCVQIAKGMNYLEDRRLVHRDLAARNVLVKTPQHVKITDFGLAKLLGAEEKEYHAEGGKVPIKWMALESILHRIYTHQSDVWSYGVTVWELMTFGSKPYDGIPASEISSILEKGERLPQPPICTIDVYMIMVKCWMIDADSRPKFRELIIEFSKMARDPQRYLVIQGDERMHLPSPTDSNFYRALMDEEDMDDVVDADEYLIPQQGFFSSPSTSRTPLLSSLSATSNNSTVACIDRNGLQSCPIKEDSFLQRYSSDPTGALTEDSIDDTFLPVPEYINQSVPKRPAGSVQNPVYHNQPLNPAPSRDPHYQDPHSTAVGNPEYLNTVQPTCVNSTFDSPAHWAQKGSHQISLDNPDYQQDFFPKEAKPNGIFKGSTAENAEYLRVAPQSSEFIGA
Experiment [8] addresses Follistatin-related protein 3 (Homo sapiens) (UniProt O95633). Nature of the experiment: compounds binding follistatin-related protein 3 – biochemical, small-molecule microarray, 635 nm fluorescence, primary screen (AID 1105).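 Also: score merges emission near 667 nm and signal to noise per printed spot across three slides.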 As to conditions: FSTL3 binding, higher = more signal.
For experiment [9], the target named is Dickkopf-related protein 1 (Homo sapiens) (UniProt O94907). Nature of the experiment: small molecules binding DKK1 protein – biochemical, small-molecule microarray, 635 nm fluorescence scan, primary screen (AID 1106).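 Also: score merges emission near 667 nm with signal to noise over three replicate slides.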 As to conditions: higher = more signal.
Dickkopf-related protein 1 (Homo sapiens), sequence (O94907 whole entry, looked up): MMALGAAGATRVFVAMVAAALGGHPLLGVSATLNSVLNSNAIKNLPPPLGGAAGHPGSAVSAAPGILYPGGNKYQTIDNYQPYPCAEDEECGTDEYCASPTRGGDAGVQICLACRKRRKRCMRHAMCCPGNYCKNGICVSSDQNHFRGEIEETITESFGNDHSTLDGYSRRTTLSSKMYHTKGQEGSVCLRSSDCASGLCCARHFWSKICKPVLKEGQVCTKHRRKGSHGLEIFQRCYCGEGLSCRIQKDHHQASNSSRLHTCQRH
In experiment [10] the test system is Inhibin beta A chain (activin A). Nature of the experiment: small molecules binding activin A – biochemical, small-molecule microarray, 635 nm fluorescence scan, primary screen (AID 1107).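 Also: mouse activin A protein probed at 4.33 µg/mL on printed slides; score merges bound-protein fluorescence near 667 nm with spot signal-to-noise.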 As to conditions: INHBA, higher = more signal.
The test system of experiment [11] is Human papillomavirus type 1a protein E7 (residues 44-93). Nature of the experiment: small molecules binding HPV E7 44-93 – biochemical, small-molecule microarray, residues 44-93, 635 nm fluorescence, primary screen (AID 1108).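 Also: E7 fragment applied at 1 µg/mL in TBST for 1 h at 4 C; score combines spot fluorescence with its signal to noise ratio.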 As to conditions: fluorescence 635 nm, higher = more signal.
Experiment [12] is described as follows: hepatitis C replication reporter changes, two-sided – Huh7 cells, luciferase reporter, HCV replication inhibitor project, primary screen (AID 1109).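 Also: huh7 hepatoma cells harbouring a luciferase neomycin HCV replicon reporter; luciferase luminescence as measure of HCV replicon replication; test concentration not given here.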 As to conditions: Huh7 HCV replicon luciferase reporter, 48 h; higher = more signal.
For experiment [13], the target named is Left-right determination factor 2 (Homo sapiens) (UniProt O00292). Nature of the experiment: small molecules binding LEFTY2 protein – biochemical, small-molecule microarray, 635 nm fluorescence scan, primary screen (AID 1110). As to conditions: higher = more signal.
Left-right determination factor 2 (Homo sapiens), sequence (O00292 whole entry, looked up): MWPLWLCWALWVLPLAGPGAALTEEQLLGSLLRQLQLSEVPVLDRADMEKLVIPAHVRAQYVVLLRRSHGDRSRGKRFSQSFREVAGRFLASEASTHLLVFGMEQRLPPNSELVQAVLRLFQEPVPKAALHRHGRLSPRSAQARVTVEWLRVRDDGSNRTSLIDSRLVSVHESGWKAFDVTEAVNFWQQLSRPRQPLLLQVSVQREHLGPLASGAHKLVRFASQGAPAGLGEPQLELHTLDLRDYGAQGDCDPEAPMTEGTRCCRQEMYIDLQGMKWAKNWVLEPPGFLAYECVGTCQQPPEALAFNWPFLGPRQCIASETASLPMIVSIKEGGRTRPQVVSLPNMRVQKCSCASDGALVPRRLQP
The target in experiment [14] is Calmodulin-1 (Homo sapiens) (UniProt P0DP23). The experiment in a line: small molecules binding calmodulin-1 with EGTA – biochemical, small-molecule microarray, Cy5-labelled CALM1, profiling panel (AID 1111).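 Also: labelled calmodulin applied in Tris saline Tween buffer holding calcium plus EGTA and DTT.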 As to conditions: Cy5-CALM1 binding fluorescence, higher = more signal.
The target is the same in experiment [15]. Nature of the experiment: small molecules binding Ca-loaded calmodulin-1 – biochemical, small-molecule microarray, Cy5-labelled CALM1, plus calcium, artefact control for SMM control-protein annotation, profiling panel (AID 1112).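 Also: score merges spot fluorescence with signal to noise from triplicate slides.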 As to conditions: Cy5-CALM1 binding fluorescence, higher = more signal.
Experiment [16] in a line: probe aWnt5a binding to arrayed compounds – biochemical, biotinylated probe, 635/667 nm fluorescence, primary screen (AID 1113).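 Also: score merges 667 nm fluorescence intensity with signal-to-noise per printed feature.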 As to conditions: small-molecule microarray, higher = more signal.
Experiment [17] is described as follows: probe aShh binding to arrayed compounds – biochemical, biotinylated probe, 635/667 nm fluorescence, primary screen (AID 1114).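 Also: probe is biotin-labelled aShh protein from a stem cell growth factor screen; measures binding of labelled protein to compounds printed on the slide; score merges feature fluorescence at 667 nm with signal-to-noise.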 As to conditions: small-molecule microarray, higher = more signal.
Experiment [18] in a line: probe aNog binding to arrayed compounds – biochemical, biotinylated probe, 635/667 nm fluorescence, primary screen (AID 1115).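 Also: probe is biotinylated aNog protein used at 0.15 µg/mL for 1 h at 4 C; z-score combines 667 nm fluorescence of each spot with its signal to noise.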 As to conditions: small-molecule microarray, higher = more signal.
In experiment [19] the target is Torsin-1A-interacting protein 1 (Homo sapiens) (UniProt Q5JTV8). Nature of the experiment: compound microarray binding of lysate hLAP1 – cell lysate, small-molecule microarray, COS7 lysate, 635/667 nm fluorescence, primary screen (AID 1116). As to conditions: 635 nm fluorescence, higher = more signal.
Torsin-1A-interacting protein 1 (Homo sapiens), sequence (Q5JTV8 whole entry, looked up): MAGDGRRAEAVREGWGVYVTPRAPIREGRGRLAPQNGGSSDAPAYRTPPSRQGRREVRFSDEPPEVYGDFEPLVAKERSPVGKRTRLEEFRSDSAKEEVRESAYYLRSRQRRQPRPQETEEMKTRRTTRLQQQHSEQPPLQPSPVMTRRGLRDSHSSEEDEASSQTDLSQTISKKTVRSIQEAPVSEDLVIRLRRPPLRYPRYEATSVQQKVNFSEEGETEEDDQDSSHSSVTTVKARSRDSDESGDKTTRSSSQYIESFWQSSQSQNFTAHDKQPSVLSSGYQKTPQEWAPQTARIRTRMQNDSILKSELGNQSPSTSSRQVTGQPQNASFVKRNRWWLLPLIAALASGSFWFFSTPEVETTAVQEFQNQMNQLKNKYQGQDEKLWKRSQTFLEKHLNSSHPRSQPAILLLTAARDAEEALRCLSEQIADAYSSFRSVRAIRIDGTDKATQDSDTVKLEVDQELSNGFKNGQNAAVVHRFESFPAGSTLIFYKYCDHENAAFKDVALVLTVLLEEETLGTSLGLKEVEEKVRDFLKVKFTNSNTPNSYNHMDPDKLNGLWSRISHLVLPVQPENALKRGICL
Experiment [20] addresses Alpha-bungarotoxin (Bungarus multicinctus) (UniProt P60615). The experiment in a line: compounds binding labelled alpha-BTX control protein – biochemical, small-molecule microarray, Alexa647 label, 635/667 nm fluorescence, artefact control for SMM control protein annotation, profiling panel (AID 1117). As to conditions: alpha-BTX-A647 binding fluorescence, higher = more signal.

Alpha-bungarotoxin (Bungarus multicinctus), sequence (P60615 whole entry, looked up): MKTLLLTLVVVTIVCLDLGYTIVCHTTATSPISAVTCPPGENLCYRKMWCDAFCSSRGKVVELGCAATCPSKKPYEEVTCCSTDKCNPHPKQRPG
Follistatin-related protein 3 (Homo sapiens), sequence (O95633 whole entry, looked up): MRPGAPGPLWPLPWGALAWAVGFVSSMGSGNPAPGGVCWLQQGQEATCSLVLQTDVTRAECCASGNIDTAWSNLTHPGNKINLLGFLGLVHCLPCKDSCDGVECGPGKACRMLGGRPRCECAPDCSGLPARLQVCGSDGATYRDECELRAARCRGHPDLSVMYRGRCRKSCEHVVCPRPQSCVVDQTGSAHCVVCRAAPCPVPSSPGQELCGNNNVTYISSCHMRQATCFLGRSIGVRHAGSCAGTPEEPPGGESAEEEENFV

For the compound `COCCOC(=O)N1C(=O)[C@@]2(c3ccccc31)[C@H](c1ccc(OCCO)cc1)N1[C@H](c3ccccc3)[C@H](c3ccccc3)OC(=O)[C@H]1[C@@H]2C(=O)N1CCCCCCC1`, the composite z-score in experiment [1] worked out at 2.35; in [2] it was 3.24; in experiment [3], 1.9; in experiment [5] it was 1.76; in experiment [6] it was 1.46; in experiment [7], 2.03. Further, the composite z-score in experiment [8] amounted to 1.76; in experiment [9], 2.62; in experiment [10] it was 1.89; in experiment [11] it was 1.52; in experiment [13] it was 1.83; in experiment [14], 3.21. Also, the composite z-score in experiment [15] was determined as 1.79; in experiment [16], 1.61; in experiment [17], 3.26; in experiment [18], 3.73; in experiment [19] it was 5.85; in [20], 5.03. The z-score in experiment [4] is -1.59 (inactive); in experiment [12], -1.56.

With `COCCOC(=O)N1C(=O)[C@@]2(c3cc(C#CCNC(N)=O)ccc31)[C@H](c1ccc(OCCO)cc1)N1[C@H](c3ccccc3)[C@H](c3ccccc3)OC(=O)[C@H]1[C@@H]2C(N)=O`, the composite z-score in experiment [1] was 0.826; in experiment [2], 0.695; in experiment [3], 0.435; in experiment [5] it was 0.748; in [6], -0.0886; in [7], 1.14. In addition, the composite z-score in [8] amounted to 0.455; in experiment [9], 0.204; in experiment [10] it was 1.07; in experiment [11], 1.33; in [13], 0.437; in experiment [14] it was 0.741. Moreover, the composite z-score in [15] was 0.585; in experiment [16], -0.089; in [17], 0.225; in experiment [18], 0.54; in [19], 0.803; in experiment [20], 0.667. Also, the z-score in experiment [4] is 0.928 (inactive); in experiment [12], -0.106.

For the compound `O=C1OCCC=C[C@H]2OC34C=CCN(c5ccc(Cl)cc5)C(=O)[C@H]3N(CCCCCCO)C(=O)[C@@H]4C12` (stereo not given in full), the composite z-score in [1] was 1.12; in [2], -0.0366; in experiment [3] it was 0.499; in [5] it was -0.744; in experiment [6], -0.359; in [7] it was -1.23. Moreover, the composite z-score is -0.509 in experiment [8]; -0.712 in experiment [9]; -0.279 in [10]; -0.344 in experiment [11]; -1.25 in experiment [13]; -0.869 in experiment [14]. Moreover, the composite z-score in experiment [15] was -0.593; in experiment [16], -0.152; in experiment [17] it was -0.109; in experiment [18], 0.0422; in experiment [19], -0.307; in experiment [20], -1.35. The z-score is 0.189 (inactive) in [4] and -0.476 in experiment [12].

For the compound `Cc1c(NC(=O)/C(C#N)=C/c2ccccc2Cl)c(=O)n(-c2ccccc2)n1C`, the composite z-score in experiment [1] is 0.633; in experiment [2], -0.258; in [3], -0.0592; in [5] it was 0.185; in experiment [6] it was -0.046; in experiment [7], 0.139. In addition, the composite z-score is 0.361 in experiment [8]; 0.491 in [9]; 0.395 in experiment [10]; -0.11 in experiment [11]; 0.453 in experiment [13]; 1.01 in [14]. The composite z-score is -0.154 in experiment [15]; -0.0377 in [16]; -0.588 in [17]; -0.226 in [18]; 0.858 in [19]; 0.42 in experiment [20]. Further, the z-score in [4] was -0.378 (inactive); in experiment [12], 0.614.

For `COC(=O)[C@@]1(Cc2ccccc2)[C@H]2c3cc(C(=O)N(C)C)n(CCn4cc([N+](=O)[O-])nc4C)c3C[C@H]2CN1C(=O)c1ccccc1`, the composite z-score in experiment [1] is 1.72; in [2], -0.262; in experiment [3], 0.436; in experiment [5], 0.937; in [6] it was 0.793; in experiment [7], 0.355. The composite z-score in [8] was 0.444; in experiment [9], 0.0356; in experiment [10], 0.581; in experiment [11], 1.15; in experiment [13] it was 0.0356; in experiment [14] it was 0.437. Further, the composite z-score in [15] turned out to be 0.361; in experiment [16], 0.0162; in [17], 0.0952; in experiment [18], 0.576; in [19], 2.83; in experiment [20], 0.413. The z-score in experiment [4] was -0.106 (inactive); in experiment [12], -0.347.

Turning to `COC(=O)C1=CC(CCCO)=CC(C)N(Cc2cccc(OC(F)(F)F)c2)C=C1C(=O)OC` (stereo not given), the composite z-score in experiment [1] was 0.325; in [2], 0.116; in [3], 0.259; in experiment [5] it was 0.278; in experiment [6], -0.606; in experiment [7], -0.94. The composite z-score in experiment [8] was 0.0535; in experiment [9], -0.695; in experiment [10] it was 0.383; in experiment [11], 1.35; in experiment [13], -0.708; in [14], 1.02. Also, the composite z-score was 1.15 in experiment [15]; -0.0643 in experiment [16]; 0.0929 in experiment [17]; 0.716 in experiment [18]; 0.595 in experiment [19]; 0.498 in [20]. Further, the values for the z-score in experiment [4] and in experiment [12] were -0.488 (inactive) and -0.307, respectively.
